# For some assays here: Measured potencies and affinities stand elsewhere.
# Tests used:
# Design in all cases: scale not given: direction of the effect not stated beside the values
# [1] = biological target: Protein translocase subunit SecA (Escherichia coli (strain K12)) (UniProt P10408); test: Assay to Identify E. coli SecA ATPase Inhibitors; assay type: functional; conditions: 30 µM
# [2] = biological target: T1, Ubiquitin-activating enzyme e1, putative (Leishmania donovani (strain BPK282A1)) (UniProt E9BSI1); test: Leishmania donovani Ubiquitin Activating Enzyme (LdE1); assay type: functional; conditions: 30 µM
# T1 sequence (whole entry): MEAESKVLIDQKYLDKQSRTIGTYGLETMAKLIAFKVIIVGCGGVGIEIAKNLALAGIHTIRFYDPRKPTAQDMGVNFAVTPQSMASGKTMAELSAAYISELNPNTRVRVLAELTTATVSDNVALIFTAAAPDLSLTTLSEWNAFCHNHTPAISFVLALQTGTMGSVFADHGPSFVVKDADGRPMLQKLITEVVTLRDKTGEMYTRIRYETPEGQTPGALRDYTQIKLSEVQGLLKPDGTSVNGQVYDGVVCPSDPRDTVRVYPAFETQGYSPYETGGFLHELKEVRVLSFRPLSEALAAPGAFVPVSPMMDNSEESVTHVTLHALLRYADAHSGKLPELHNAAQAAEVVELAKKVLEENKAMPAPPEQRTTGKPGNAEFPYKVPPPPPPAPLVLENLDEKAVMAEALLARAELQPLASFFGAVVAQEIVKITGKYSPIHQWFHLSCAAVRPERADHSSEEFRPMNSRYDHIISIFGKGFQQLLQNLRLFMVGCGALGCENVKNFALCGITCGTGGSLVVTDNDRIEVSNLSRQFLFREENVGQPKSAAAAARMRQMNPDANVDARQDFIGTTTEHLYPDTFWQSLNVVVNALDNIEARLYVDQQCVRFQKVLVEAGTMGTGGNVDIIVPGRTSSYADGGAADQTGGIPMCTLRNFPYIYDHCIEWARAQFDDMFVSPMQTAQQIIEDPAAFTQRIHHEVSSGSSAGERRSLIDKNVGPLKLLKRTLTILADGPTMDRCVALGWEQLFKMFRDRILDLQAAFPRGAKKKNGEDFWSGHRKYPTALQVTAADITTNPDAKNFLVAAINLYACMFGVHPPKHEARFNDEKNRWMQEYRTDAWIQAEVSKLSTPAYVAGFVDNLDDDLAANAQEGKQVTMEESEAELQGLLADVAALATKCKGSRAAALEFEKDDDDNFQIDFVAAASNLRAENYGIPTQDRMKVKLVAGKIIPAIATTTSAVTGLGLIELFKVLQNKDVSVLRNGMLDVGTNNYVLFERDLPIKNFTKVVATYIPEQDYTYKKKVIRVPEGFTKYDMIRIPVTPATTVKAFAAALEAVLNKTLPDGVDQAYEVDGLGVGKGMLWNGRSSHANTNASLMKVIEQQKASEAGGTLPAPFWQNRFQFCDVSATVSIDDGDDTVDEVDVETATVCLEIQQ
# [3] = biological target: AMP-activated protein kinase, AMPK (Homo sapiens) (UniProt P54646+O43741+P54619+Q9UGJ0+Q9Y478+Q13131+Q9UGI9); test: AMP-dependent Kinase enzyme assay. An in vitro enzyme assay that detects ADP turnover that is directly proportional to AMPK activity. This uses naive AMPK that is activated during the assay with MK-8722; assay type: functional; conditions: 30 µM
# [4] = biological target: Sialic acid-binding Ig-like lectin 9 (Homo sapiens) (UniProt Q9Y336); test: Hs-Siglec9 ALPHAscreen SOP 20170721; conditions: 10 µM
# Trypanosoma cruzi = test: Trypanosoma cruzi phosphomannomutase and mannose-1-phosphate guanylyltransferase assay; assay type: functional; conditions: 10 µM
# [5] = biological target: T2, Arginase-2, mitochondrial (Homo sapiens) (UniProt P78540); test: in vitro enzyme assay to detect the production of urea directly proportional to the activity of Arginase II; assay type: functional; conditions: 33.3 µM; further: in the data most compounds retested in dose-response had high values
# T2 sequence (whole entry): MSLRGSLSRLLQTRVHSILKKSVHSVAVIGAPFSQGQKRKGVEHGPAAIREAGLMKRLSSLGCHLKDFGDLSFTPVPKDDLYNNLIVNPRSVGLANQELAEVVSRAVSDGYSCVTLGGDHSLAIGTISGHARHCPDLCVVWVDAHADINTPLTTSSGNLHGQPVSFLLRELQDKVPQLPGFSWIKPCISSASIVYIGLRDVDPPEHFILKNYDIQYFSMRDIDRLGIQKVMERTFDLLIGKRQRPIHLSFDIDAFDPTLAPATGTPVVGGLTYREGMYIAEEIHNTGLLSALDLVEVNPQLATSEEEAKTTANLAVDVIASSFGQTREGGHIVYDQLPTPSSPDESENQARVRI
# [6] = biological target: T3, Proteasome subunit beta (Trypanosoma cruzi) (UniProt O96673); test: Trypanosoma cruzi proteasome chymotrypsin-like activity (TcProtChymo) assay.; further: in the data most compounds retested in dose-response had high values; assay type: functional; conditions: 9.37 µM
# T3 sequence (whole entry): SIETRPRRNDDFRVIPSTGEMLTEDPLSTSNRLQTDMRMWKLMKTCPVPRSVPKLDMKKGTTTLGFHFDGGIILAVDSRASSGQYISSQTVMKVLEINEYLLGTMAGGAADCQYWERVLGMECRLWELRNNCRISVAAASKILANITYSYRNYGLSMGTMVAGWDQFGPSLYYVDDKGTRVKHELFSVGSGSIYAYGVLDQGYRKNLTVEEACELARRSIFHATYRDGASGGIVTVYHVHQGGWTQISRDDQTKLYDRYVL
# Homo sapiens = species on record: Homo sapiens; test: To identify inhibition of the IFN signalling (Jak-Stat) pathway via expression of an eGFP reporter gene under the control of an IFN-stimulated response element (ISRE) containing MxA promoter.; assay type: functional; conditions: 30 µM
# [7] = biological target: T4, Tyrosyl-tRNA synthetase, putative (Trypanosoma cruzi (strain CL Brener)) (UniProt Q4DSP6); test: Trypanosoma cruzi tyrosyl tRNA synthetase (TcYRS) _High Tyrosine SOP; assay type: functional; conditions: 30 µM; further: in the data most compounds retested in dose-response had high values
# T4 sequence (whole entry): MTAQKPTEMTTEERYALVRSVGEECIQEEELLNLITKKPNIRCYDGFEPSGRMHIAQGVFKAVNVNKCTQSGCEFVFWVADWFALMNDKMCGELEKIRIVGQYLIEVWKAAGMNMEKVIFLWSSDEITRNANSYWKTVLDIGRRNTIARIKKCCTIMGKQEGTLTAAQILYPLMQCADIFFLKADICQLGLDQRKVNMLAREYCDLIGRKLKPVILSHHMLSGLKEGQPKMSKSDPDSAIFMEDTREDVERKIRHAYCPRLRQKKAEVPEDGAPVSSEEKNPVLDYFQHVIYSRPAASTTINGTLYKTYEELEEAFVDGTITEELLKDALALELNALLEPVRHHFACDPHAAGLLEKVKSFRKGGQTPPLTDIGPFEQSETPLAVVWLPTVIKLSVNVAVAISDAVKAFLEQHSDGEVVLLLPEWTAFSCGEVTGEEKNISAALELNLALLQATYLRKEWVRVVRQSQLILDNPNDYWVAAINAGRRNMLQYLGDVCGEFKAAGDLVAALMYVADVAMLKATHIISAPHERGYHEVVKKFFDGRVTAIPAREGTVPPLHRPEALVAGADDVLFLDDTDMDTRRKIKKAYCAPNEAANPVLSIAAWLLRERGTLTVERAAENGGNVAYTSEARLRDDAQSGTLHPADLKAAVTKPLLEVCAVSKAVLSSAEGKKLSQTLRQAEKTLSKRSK
# [8] = biological target: T4, Tyrosyl-tRNA synthetase, putative (Trypanosoma cruzi (strain CL Brener)); test: Trypanosoma cruzi tyrosyl tRNA synthetase (TcYRS) SOP; assay type: functional; conditions: 30 µM
# [9] = biological target: Chromo domain-containing protein 1 (Saccharomyces cerevisiae (strain ATCC 204508 / S288c) (Baker's yeast)) (UniProt P32657); test: ScCHD-1 Enzyme Inhibition Assay; assay type: functional; conditions: 30 µM; further: in the data most compounds retested in dose-response had high values
# Chromo domain-containing protein 1 (Saccharomyces cerevisiae (strain ATCC 204508 / S288c) (Baker's yeast)), sequence (P32657 whole entry, the tested form may be a part): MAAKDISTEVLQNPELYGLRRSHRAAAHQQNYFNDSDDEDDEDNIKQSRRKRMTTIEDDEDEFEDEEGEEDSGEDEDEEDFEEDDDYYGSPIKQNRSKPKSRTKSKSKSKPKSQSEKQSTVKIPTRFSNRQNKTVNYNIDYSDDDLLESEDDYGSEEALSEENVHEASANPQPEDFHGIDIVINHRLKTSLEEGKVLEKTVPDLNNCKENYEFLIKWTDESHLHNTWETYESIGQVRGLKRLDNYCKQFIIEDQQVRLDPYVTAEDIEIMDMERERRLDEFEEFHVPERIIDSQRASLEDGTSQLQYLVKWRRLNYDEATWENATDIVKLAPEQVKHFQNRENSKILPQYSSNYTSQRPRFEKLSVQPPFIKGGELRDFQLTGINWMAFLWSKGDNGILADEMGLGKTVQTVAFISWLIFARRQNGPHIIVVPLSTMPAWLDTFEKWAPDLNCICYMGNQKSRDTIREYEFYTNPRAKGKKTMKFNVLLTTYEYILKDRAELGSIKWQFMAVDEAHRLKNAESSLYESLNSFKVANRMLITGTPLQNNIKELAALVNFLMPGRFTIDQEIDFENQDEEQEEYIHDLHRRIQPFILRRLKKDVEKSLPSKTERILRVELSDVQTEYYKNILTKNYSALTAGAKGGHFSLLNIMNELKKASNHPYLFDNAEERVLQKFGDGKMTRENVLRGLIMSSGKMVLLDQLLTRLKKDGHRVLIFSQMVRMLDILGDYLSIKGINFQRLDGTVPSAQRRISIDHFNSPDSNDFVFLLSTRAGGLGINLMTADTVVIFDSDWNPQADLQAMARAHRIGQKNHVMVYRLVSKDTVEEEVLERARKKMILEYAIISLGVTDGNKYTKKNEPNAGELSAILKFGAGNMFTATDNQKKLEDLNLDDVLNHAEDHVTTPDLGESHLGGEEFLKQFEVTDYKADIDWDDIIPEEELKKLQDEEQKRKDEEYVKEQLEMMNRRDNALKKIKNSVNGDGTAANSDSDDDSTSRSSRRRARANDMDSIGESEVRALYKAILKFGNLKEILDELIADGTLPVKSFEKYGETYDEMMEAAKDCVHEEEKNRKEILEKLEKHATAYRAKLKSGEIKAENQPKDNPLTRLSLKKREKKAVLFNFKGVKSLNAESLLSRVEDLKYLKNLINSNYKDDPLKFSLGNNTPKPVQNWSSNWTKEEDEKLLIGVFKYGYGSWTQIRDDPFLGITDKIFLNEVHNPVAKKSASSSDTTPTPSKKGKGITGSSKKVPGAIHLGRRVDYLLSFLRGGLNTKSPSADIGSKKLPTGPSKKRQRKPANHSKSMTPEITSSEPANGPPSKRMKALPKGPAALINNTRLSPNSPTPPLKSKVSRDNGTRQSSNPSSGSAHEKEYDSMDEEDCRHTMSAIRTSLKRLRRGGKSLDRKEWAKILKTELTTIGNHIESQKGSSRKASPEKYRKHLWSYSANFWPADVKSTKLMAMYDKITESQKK
# Protein translocase subunit SecA (Escherichia coli (strain K12)), sequence (P10408 whole entry): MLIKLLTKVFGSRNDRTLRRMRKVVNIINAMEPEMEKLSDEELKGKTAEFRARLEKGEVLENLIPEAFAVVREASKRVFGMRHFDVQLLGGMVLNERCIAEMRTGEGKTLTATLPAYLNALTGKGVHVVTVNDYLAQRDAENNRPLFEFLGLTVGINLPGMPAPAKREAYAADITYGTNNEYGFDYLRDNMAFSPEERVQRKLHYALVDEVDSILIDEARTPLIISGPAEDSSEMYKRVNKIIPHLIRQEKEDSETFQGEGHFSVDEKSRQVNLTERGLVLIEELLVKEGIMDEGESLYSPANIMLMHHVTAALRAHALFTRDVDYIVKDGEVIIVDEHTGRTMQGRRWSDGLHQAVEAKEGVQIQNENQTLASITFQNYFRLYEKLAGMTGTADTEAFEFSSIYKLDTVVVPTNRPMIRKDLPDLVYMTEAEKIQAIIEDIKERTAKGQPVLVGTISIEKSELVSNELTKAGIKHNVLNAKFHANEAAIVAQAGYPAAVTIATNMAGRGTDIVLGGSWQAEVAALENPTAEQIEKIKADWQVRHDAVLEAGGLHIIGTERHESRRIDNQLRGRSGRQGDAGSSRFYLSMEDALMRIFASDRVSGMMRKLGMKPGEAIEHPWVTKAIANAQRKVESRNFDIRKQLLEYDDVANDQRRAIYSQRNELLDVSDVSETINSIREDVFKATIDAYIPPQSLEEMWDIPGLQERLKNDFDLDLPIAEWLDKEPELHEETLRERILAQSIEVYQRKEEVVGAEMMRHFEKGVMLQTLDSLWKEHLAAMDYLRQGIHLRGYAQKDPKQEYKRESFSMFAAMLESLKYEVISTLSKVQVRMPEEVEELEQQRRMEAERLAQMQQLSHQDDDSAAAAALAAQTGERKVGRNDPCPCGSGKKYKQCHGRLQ
# Sialic acid-binding Ig-like lectin 9 (Homo sapiens), sequence (Q9Y336 whole entry): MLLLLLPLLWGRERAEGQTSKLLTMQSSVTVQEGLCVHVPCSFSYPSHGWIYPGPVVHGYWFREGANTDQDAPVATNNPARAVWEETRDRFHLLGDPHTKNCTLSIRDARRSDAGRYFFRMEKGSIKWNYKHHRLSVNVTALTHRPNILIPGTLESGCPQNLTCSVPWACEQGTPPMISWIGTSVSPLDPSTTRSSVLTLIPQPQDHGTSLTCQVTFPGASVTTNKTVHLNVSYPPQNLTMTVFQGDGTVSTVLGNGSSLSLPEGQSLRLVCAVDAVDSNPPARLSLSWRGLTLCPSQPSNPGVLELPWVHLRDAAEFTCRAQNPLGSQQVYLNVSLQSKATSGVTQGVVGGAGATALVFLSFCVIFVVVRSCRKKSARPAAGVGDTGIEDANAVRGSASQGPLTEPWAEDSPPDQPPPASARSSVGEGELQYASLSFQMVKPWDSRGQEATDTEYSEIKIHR
SMILES,Percent Effect [1] [%],Percent Effect [2] [%],Percent Effect [3] [%],Percent Effect [4] [%],Percent Effect (Trypanosoma cruzi) [%],Percent Effect [5] [%],Percent Effect [6] [%],Percent Effect (Homo sapiens) [%],Percent Effect [7] [%],Percent Effect [8] [%],Percent Effect [9] [%]
CCn1ccnc1CN1CCOC(CNc2cccnn2)C1 (configuration not stated),-0.964,18.2,-6.06,5.48,1.5,2.85,16.4,17.5,4.85,19.5,-8.74
Fc1cccc(-c2nc(CN3CCOC(Cn4cccn4)C3)co2)c1 (configuration not stated),-5.98,2.7,-6.81,3.19,-2.36,4.81,4.68,-1.08,7.39,6.17,-3.05
Cc1ccccc1S(=O)(=O)NC(=O)CSc1ccc2c(c1)OCCO2,-0.381,1.39,-0.933,-9.91,-3.21,0,10,1.45,-11.6,-7.69,0.792
Cc1noc(C)c1CN1CC[C@H]2OCC[C@@H](C(=O)N3CCCO3)[C@@H]2C1,-8.03,16,-5.74,-1.2,5.02,-43.5,14.7,-8.37,-1.04,2.5,-6.96
Cc1cccc2[nH]c(C3CCN(C(=O)c4ccnn4C)CC3)nc12,-4.98,7.79,3.06,3.85,-4.62,-23.4,15.1,2.04,9.68,13.6,-3.54
COCCNS(=O)(=O)c1ccc2c(c1)CCN(C(=O)c1cncn1C)C2,-1.62,6.94,-17.1,2.73,-1.46,6.62,22.1,6.15,7.37,10.3,-2.12
Cn1cc(Br)c(=O)c(NS(=O)(=O)c2ccc(F)cc2)c1,-0.436,2.7,-1.93,10.6,5.41,-0.476,10.5,2.64,2.65,12.2,-2.91
Cc1ncsc1C(=O)N(C)Cc1ccncc1,-4.37,10.5,3,-5.42,-6.58,-2.68,16,23.6,1.47,-7.32,-6
COc1cc(C)nc(N2CCN(Cc3nccn3C)CC2)n1,-2.16,9.72,3.08,-2.82,-0.875,1.32,10.3,0.819,2.1,2.56,-3.1
CC1=N[C@@]2(CC[C@@H]3CN(Cc4ccccc4F)C[C@@H]32)C(=O)N1CC1CC1,-5,0,5.98,-2.03,-0.195,-2.5,2.96,11.1,4.95,3.66,1.49
CNc1cc(CNC(=O)c2ccccc2)nc(-c2ccncc2)n1,-5.75,9.46,9.36,-2.66,3.56,-71.7,15.8,1.41,5.38,14.3,-13.8
OC(CN1CCOCC1)c1ccc(OC(F)(F)F)cc1 (configuration not stated),-5.02,2.7,35.5,-1.38,0.283,0.401,4.32,1.68,6.4,13.6,-7.59
Cc1cc(N2CCCN(C(=O)Cc3csc(C)n3)CC2)ccn1,0.872,5.41,0.202,-1.96,-2.7,4.76,20.2,9.24,2.65,9.76,-3.36
COCCOc1ccc(NC(=O)C2CC(=O)N(C)C2)cn1 (configuration not stated),0.0993,12.7,-16.4,-3.76,-5.95,6.46,1.06,23.3,1.48,11.4,-5.38
CN1CC(=O)N(c2cccnc2)CC12CCN(C(=O)C1CCCCC1)C2 (configuration not stated),0.868,10.7,6.75,12.8,-1.74,-72.9,12.3,24,3.12,2.5,-2.49
CN(Cc1ccc(F)cc1)C(=O)NCc1nnc2n1CCCCC2,-8.45,12.7,-3.69,5.52,10.5,-6.08,7.62,15.3,6.4,13.9,-15
CCc1nnc2n1CCN(Cc1csc(-c3cnn(C)c3)n1)C2,-3.51,12.5,-7.81,3.08,-3.79,-2.21,18.6,-7.26,5.26,0,0.402
CN(Cc1nnc2n1CCC2)C(=O)NCCc1ccc2c(c1)OCO2,-3.06,21.6,-5.22,-0.223,-5.38,-2.4,10.6,18.3,7.39,16.1,-6.24
Cc1cnc(NC(=O)c2ccc(-n3ncc(C#N)c3N)cc2)s1,-5.51,7.59,14.4,4.78,-6.33,-4.18,5.49,29,11.3,24.1,-2.52
CN(Cc1ccc(F)cc1)C(=O)CN1CCOC(Cn2cncn2)C1 (configuration not stated),0.893,17.7,-2.68,-5.85,-7.65,-1.52,17.6,36,1.48,3.8,-4.1
O=C(NC1CC1)[C@H]1C[C@H]2OCC[C@H]2N(CC2CC2)C1,-4.51,-2.67,3.02,9.5,-3.28,-55.7,0.513,6.42,-4.17,-7.5,4.05
COCCC(=O)N1CC[C@@H]2O[C@@H](C)C[C@H]2C1,-6.08,8,0.716,0.473,2.36,-3.96,6.61,15.7,6.38,11.5,-7.49

# Reference: ChEMBL document CHEMBL3988442, “University of Dundee, Small-Polar-MMV Screening Library” (2021)
